From article PMC7862700, “An all-to-all approach to the identification of sequence-specific readers for epigenetic DNA modifications on cytosine”

Columns and labels:
Assay in all cases: DAPPL (digital affinity profiling via proximity ligation, sequencing); 10 mM Tris-HCl pH 7.5, 50 mM NaCl, 1 mM DTT, 4% glycerol, room temperature, 30 min; GST-TFs on glutathione beads, 16-mer random dsDNA library, 0.1% formaldehyde crosslink after washing; high values mean tight binding
FLI1 = biological target: T1, FLI1 (Homo sapiens, UniProt Q01543 1-452); settings: protein: recombinant; tags: N-terminal GST; dsDNA, one strand shown
T1 sequence: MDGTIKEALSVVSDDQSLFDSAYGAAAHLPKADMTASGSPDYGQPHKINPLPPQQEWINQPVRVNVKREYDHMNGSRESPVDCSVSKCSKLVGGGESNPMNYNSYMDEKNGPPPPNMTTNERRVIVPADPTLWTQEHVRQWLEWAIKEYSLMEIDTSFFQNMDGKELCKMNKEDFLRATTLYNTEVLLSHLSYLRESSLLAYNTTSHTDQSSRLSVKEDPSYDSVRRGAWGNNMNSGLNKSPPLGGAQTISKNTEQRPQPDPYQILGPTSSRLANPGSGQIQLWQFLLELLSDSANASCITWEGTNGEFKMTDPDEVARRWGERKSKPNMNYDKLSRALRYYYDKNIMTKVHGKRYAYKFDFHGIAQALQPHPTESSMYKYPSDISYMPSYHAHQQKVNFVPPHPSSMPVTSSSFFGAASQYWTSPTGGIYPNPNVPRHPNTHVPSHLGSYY
Outline: (§1)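 Pools were built from human transcription factors expressed in yeast as GST fusions, captured on glutathione beads and DNA-barcoded, along with a tag-only sample. Incubation with 200 nmole of a 16-mer random double-stranded DNA library lasted 30 min at room temperature in Tris/NaCl/DTT/glycerol buffer, and was followed by washing, 0.1% formaldehyde crosslinking, proximity ligation, PCR amplification and Illumina NextSeq500 sequencing. Binding signal is the quotient of each hexamer's read frequency for a factor and its frequency for the tag-only sample.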

ELK1 = biological target: T2, ELK1 (Homo sapiens, UniProt P19419 1-428); settings: protein: recombinant; tags: N-terminal GST; dsDNA, one strand shown
T2 sequence: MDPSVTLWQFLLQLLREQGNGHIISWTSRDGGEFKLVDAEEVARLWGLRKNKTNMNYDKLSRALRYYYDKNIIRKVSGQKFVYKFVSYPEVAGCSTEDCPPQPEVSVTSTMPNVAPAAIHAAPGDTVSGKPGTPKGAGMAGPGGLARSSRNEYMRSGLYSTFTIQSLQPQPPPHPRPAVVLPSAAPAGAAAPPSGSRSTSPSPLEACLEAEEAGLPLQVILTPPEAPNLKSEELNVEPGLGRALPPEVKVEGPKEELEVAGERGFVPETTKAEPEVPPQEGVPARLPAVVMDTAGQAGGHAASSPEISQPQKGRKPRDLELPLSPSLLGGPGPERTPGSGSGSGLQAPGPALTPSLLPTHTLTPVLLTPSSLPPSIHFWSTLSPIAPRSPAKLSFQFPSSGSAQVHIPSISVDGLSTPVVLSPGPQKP
Outline: as §1

GABPA = biological target: T3, GABPA (Homo sapiens, UniProt Q06546 1-454); settings: protein: recombinant; tags: N-terminal GST; dsDNA, one strand shown
T3 sequence: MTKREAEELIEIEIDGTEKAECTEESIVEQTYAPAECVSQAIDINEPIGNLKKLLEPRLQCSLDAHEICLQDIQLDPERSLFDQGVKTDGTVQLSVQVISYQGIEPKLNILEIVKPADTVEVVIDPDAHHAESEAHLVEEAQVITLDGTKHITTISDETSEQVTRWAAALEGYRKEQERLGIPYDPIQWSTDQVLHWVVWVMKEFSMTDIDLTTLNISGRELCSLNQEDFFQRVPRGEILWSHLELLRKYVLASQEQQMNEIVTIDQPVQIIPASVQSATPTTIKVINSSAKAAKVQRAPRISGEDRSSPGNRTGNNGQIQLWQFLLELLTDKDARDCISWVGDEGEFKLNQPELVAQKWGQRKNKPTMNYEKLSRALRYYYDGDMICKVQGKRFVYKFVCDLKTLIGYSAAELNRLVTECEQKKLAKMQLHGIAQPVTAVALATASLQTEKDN
Outline: as §1

ERG = biological target: T4, ERG (Homo sapiens, UniProt P11308 1-479); settings: protein: recombinant; tags: N-terminal GST; dsDNA, one strand shown
T4 sequence: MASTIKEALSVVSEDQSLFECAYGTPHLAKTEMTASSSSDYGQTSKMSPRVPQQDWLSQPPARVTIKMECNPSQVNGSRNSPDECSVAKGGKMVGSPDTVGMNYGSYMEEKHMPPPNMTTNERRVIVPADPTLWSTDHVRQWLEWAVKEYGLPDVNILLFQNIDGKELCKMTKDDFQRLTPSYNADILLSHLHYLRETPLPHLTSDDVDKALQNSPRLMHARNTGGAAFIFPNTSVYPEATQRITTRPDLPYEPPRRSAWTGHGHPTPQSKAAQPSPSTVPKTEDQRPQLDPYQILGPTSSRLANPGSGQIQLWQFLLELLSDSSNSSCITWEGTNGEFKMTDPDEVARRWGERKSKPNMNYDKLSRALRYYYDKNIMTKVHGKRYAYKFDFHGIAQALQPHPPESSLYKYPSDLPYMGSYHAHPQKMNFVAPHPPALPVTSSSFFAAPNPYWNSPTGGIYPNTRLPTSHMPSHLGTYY
Outline: as §1

ELF1 = ELF1 (Homo sapiens, UniProt P32519 1-619); settings: protein: recombinant; tags: N-terminal GST; dsDNA, one strand shown
Outline: as §1

EHF = biological target: T5, EHF (Homo sapiens, UniProt Q9NZC4 1-300); settings: protein: recombinant; tags: N-terminal GST; dsDNA, one strand shown
T5 sequence: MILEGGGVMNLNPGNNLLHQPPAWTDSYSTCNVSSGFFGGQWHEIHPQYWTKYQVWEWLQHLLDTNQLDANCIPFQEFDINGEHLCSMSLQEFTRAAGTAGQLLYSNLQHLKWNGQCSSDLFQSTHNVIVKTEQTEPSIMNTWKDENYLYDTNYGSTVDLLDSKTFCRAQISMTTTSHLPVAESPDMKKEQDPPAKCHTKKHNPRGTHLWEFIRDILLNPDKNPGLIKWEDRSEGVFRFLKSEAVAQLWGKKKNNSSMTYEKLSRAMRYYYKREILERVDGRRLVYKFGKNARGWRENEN
Outline: as §1

SPI1 = SPI1 (Homo sapiens, UniProt P17947 1-270); settings: protein: recombinant; tags: N-terminal GST; dsDNA, one strand shown
Outline: as §1

SPIB = SPIB (Homo sapiens, UniProt Q01892 1-262); settings: protein: recombinant; tags: N-terminal GST; dsDNA, one strand shown
Outline: as §1

ELK3 = biological target: T6, ELK3 (Homo sapiens, UniProt P41970 1-407); settings: protein: recombinant; tags: N-terminal GST; dsDNA, one strand shown
T6 sequence: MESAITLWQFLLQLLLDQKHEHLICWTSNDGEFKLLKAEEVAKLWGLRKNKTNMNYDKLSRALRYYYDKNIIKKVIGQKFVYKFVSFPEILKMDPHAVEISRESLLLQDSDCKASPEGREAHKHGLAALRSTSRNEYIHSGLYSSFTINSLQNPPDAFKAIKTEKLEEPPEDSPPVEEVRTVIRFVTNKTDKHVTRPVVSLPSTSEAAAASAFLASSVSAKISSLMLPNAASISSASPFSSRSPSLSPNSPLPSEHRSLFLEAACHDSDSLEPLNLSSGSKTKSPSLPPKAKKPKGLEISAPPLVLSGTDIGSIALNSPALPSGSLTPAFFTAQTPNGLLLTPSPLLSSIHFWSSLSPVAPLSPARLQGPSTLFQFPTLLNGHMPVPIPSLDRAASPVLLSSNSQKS
Outline: as §1

FEV = biological target: T7, FEV (Homo sapiens, UniProt Q99581 1-238); settings: protein: recombinant; tags: N-terminal GST; dsDNA, one strand shown
T7 sequence: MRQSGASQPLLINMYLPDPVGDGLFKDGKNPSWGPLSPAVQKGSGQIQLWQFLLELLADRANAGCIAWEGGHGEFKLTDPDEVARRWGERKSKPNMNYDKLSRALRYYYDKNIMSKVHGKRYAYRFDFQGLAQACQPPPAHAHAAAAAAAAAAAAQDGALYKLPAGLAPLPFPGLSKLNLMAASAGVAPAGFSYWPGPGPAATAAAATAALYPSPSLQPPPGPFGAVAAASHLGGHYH
Outline: as §1

ETV5 = ETV5 (Homo sapiens, UniProt P41161 1-510); settings: protein: recombinant; tags: N-terminal GST; dsDNA, one strand shown
Outline: as §1

HSF1 = HSF1 (Homo sapiens, UniProt Q00613 1-529); settings: protein: recombinant; tags: N-terminal GST; chain copies: 3; dsDNA, one strand shown
Outline: as §1

SPIC = biological target: T8, SPIC (Homo sapiens, UniProt Q8N5J4 1-248); settings: protein: recombinant; tags: N-terminal GST; dsDNA, one strand shown
T8 sequence: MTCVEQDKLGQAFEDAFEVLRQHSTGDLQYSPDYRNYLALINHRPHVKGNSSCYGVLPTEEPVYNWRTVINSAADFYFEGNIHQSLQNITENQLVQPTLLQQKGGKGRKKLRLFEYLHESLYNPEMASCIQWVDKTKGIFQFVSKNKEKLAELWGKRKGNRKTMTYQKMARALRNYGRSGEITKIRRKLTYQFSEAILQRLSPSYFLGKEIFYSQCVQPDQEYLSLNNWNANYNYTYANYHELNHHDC
Outline: as §1

ELF4 = ELF4 (Homo sapiens, UniProt Q99607 1-663); settings: protein: recombinant; tags: N-terminal GST; dsDNA, one strand shown
Outline: as §1

ELK4 = biological target: T9, ELK4 (Homo sapiens, UniProt P28324-2 1-405); settings: protein: recombinant; tags: N-terminal GST; dsDNA, one strand shown
T9 sequence: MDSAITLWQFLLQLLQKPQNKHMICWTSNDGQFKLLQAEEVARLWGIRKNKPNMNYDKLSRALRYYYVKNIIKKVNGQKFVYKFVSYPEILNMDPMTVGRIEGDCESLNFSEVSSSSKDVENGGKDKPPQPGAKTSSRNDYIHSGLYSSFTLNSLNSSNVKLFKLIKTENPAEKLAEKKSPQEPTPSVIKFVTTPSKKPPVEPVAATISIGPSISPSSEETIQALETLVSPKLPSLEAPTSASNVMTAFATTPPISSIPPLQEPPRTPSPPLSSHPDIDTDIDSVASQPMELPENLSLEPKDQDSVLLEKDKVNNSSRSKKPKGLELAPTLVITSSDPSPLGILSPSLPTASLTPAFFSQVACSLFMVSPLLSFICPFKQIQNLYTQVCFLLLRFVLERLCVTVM
Outline: as §1

ETV2 = biological target: T10, ETV2 (Homo sapiens, UniProt O00321 1-342); settings: protein: recombinant; tags: N-terminal GST; dsDNA, one strand shown
T10 sequence: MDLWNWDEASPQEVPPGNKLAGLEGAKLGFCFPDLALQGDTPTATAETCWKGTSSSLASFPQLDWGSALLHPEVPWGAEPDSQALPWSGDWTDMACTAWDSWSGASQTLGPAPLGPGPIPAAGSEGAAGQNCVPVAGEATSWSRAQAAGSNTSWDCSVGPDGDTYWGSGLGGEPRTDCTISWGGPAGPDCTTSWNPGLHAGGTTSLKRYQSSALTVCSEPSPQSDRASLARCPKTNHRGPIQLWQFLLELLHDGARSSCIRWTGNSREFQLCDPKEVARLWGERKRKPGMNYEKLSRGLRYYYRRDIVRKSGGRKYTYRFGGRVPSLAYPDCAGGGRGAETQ
Outline: as §1

ELF3 = biological target: T11, ELF3 (Homo sapiens, UniProt P78545 1-371); settings: protein: recombinant; tags: N-terminal GST; dsDNA, one strand shown
T11 sequence: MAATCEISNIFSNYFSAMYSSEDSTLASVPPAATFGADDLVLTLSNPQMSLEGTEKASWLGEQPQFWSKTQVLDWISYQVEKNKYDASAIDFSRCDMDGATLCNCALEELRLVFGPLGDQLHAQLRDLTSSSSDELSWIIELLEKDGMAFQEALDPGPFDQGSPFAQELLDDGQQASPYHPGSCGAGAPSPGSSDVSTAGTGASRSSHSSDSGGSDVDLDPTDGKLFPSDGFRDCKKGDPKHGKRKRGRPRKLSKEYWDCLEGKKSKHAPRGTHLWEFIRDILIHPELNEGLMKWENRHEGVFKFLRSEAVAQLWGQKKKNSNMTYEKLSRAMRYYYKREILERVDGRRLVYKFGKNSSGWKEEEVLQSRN
Outline: as §1

CRX = CRX (Homo sapiens, UniProt O43186 1-299); settings: protein: recombinant; tags: N-terminal GST; dsDNA, one strand shown
Outline: as §1

ETV1 = ETV1 (Homo sapiens, UniProt P50549 1-477); settings: protein: recombinant; tags: N-terminal GST; dsDNA, one strand shown
Outline: as §1

SPIB, sequence (Q01892 whole entry): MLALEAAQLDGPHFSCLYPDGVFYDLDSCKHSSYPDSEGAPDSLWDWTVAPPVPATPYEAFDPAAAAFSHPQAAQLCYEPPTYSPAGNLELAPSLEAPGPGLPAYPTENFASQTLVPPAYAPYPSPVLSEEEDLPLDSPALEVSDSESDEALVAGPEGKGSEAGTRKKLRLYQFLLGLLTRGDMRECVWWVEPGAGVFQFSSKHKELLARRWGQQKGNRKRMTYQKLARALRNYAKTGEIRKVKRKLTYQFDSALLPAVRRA
ELF4, sequence (Q99607 whole entry): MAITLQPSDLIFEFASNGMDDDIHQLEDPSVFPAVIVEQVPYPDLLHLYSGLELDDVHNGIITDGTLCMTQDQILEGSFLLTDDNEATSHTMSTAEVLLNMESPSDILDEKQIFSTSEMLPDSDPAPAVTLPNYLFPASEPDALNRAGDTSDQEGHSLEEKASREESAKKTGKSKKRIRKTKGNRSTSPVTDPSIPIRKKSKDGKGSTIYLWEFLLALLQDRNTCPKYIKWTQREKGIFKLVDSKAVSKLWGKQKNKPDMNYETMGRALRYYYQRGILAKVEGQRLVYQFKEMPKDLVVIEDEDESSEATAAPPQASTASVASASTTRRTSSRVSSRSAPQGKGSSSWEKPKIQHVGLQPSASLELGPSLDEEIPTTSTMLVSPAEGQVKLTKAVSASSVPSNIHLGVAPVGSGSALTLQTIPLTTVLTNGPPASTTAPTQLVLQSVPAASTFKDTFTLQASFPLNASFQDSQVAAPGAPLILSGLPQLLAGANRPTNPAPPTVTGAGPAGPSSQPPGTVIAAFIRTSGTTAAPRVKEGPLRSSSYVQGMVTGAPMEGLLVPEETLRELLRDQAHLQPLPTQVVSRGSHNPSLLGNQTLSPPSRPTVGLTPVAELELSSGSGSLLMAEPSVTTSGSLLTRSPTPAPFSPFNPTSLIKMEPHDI
CRX, sequence (O43186 whole entry): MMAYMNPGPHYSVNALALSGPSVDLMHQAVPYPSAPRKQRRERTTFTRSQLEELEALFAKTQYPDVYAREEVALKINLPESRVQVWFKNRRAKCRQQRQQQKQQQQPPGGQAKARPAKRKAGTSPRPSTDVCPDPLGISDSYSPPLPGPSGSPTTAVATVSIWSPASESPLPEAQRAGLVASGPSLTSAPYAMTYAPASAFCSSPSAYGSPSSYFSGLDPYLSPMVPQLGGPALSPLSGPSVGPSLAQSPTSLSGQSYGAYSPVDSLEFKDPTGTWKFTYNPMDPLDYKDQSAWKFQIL
ETV1, sequence (P50549 whole entry): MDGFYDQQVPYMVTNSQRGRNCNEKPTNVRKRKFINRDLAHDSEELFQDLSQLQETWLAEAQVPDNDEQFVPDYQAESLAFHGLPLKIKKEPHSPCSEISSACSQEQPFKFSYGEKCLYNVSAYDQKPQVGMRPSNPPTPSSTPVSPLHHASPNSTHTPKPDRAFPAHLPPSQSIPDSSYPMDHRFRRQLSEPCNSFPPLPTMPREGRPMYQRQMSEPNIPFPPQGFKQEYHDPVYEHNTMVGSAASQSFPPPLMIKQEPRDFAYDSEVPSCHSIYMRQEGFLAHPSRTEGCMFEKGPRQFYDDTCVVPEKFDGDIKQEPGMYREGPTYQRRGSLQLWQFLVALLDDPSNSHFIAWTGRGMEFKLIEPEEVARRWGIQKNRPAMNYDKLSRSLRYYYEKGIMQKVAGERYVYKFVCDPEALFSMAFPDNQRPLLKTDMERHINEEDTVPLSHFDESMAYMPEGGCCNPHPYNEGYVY
HSF1, sequence (Q00613 whole entry): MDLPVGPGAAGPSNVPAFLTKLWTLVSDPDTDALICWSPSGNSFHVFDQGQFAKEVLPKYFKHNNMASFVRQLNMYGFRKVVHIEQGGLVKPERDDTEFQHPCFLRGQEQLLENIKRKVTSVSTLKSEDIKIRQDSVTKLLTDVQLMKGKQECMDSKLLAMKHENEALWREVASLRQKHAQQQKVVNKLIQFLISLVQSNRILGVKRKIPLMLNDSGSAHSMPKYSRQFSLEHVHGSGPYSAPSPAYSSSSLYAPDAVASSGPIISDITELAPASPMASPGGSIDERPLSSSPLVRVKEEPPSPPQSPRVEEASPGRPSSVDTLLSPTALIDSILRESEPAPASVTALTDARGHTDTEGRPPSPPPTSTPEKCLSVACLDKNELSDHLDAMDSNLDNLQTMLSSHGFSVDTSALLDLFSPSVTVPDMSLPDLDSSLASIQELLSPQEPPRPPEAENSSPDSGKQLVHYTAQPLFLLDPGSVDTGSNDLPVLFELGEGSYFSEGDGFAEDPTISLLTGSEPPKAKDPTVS
ETV5, sequence (P41161 whole entry): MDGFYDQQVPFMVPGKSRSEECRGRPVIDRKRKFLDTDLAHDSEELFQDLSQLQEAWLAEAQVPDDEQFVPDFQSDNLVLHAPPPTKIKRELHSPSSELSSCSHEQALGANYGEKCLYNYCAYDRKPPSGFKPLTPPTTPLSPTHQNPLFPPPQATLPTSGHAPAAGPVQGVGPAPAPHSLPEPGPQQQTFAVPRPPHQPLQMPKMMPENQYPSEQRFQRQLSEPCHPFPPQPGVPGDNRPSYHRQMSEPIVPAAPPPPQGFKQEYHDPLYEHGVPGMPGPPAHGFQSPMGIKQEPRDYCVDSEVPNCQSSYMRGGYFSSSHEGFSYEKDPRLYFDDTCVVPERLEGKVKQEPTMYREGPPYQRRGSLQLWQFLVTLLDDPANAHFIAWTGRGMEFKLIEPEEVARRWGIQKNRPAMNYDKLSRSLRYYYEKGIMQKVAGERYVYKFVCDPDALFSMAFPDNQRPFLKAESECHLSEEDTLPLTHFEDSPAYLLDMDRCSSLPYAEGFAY
ELF1, sequence (P32519 whole entry): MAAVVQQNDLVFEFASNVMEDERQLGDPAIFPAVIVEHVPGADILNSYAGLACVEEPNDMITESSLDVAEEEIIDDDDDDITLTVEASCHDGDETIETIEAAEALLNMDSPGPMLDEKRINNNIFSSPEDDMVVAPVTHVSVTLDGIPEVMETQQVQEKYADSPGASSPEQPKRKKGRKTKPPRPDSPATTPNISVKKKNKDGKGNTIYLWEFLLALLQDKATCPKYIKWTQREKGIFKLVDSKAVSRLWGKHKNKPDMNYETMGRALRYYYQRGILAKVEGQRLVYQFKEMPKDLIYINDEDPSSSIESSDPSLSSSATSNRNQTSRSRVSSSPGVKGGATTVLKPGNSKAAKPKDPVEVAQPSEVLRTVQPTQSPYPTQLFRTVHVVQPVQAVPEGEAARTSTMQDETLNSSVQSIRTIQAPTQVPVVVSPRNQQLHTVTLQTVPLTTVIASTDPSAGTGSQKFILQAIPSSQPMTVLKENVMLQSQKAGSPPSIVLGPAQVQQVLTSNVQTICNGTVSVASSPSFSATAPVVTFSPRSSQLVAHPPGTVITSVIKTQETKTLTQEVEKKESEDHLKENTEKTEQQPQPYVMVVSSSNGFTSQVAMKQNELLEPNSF

For AGCATT, the binding signal (FLI1) was 1.12 fold enrichment (6-mer frequency, TF over GST control), the binding signal (ELK1) was 1.13 fold enrichment (6-mer frequency, TF over GST control) and the binding signal (GABPA) was 1.11 fold enrichment (6-mer frequency, TF over GST control). For the same sequence, the binding signal (ERG) was 1.09 fold enrichment (6-mer frequency, TF over GST control), the binding signal (ELF1) was 1.1 fold enrichment (6-mer frequency, TF over GST control) and the binding signal (EHF) was 1.08 fold enrichment (6-mer frequency, TF over GST control). For the same sequence, the binding signal (SPI1) was 1.03 fold enrichment (6-mer frequency, TF over GST control), the binding signal (SPIB) was 1.05 fold enrichment (6-mer frequency, TF over GST control) and the binding signal (ELK3) was 1.07 fold enrichment (6-mer frequency, TF over GST control). For the same sequence, the binding signal (FEV) was 1.11 fold enrichment (6-mer frequency, TF over GST control), the binding signal (ETV5) was 1.03 fold enrichment (6-mer frequency, TF over GST control) and the binding signal (HSF1) was 1.2 fold enrichment (6-mer frequency, TF over GST control). For the same sequence, the binding signal (SPIC) was 1.03 fold enrichment (6-mer frequency, TF over GST control), the binding signal (ELF4) was 1.11 fold enrichment (6-mer frequency, TF over GST control) and the binding signal (ELK4) was 1.08 fold enrichment (6-mer frequency, TF over GST control). The binding signal (ETV2) was 1.06 fold enrichment (6-mer frequency, TF over GST control), the binding signal (ELF3) was 1.22 fold enrichment (6-mer frequency, TF over GST control) and the binding signal (CRX) was 1.32 fold enrichment (6-mer frequency, TF over GST control). For the same sequence, the binding signal (ETV1) was 1.13 fold enrichment (6-mer frequency, TF over GST control).
